# Compound activity from PubChem BioAssay.
# This is a sample that favours compounds with a hit; in the whole collection about 2.7% have one here.
# NadD inh = blocks S. aureus nicotinate mononucleotide adenylyltransferase | AID 602399 | purified NadD enzyme, colorimetric absorbance read-out | inhibition, % at 20 µM | actives 0.78% (n = 360,000); in the data active = inhibition above about 26%
# MPTP block = inhibitors of mitochondrial permeability transition pore | actives 1.4% (n = 360,000) | inhibition, % at 10 µM | AID 602449 | isolated mouse mitochondria, Ca2+ swelling absorbance, 30 min;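 active = inhibition of 50% or more, scaled per plate between neutral and stimulator controls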;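 also: 0% = DMSO wells given calcium and 100% = 1 mM EGTA wells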
# H9c2 TAG inh = triacylglycerol accumulation inhibition; H9c2 cells, Nile Red lipid (TAG) fluorescence; cells loaded with 200 µM oleic acid; inhibition, % at 12.5 µM; actives 0.66% (n = 230,000);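 active = pattern-corrected inhibition of lipid staining of at least 50% with the nuclear-stain viability signal not falling by more than 50%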;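 also: 0% = DMSO wells and 100% = triacsin C control wells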
# aDG glyco act = alpha-DG glycosylation activation; Pro5-aDG cells, alpha-DG glycosylation AlphaScreen (IIH6); 0% Pro5, 100% B10-LARGE cell signal; actives 0.22% (n = 360,000); activation, % at 10 µM; AID 624168;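 active = activation of at least 8% versus controls, or a plate z-score of at least 8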;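 also: Pro5 are CHO cells carrying HIG-tagged alpha-DG that lacks glycosylation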
# MPTP counter = Rhodamine 123 counter-screen of mitochondrial pore hits. shares compounds with MPTP block. isolated mitochondria, membrane potential, Rhodamine 123 fluorescence. inhibition, % at 10 µM. actives 78% (n = 5,000); in the data active = inhibition above about 22%;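 also: 0% = DMSO vehicle and 100% = positive control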
# MPTP swell DR = dose response confirmation of mitochondrial permeability transition pore inhibitors; shares compounds with MPTP block; isolated mitochondria swelling, absorbance; IC50, µM; actives 58% (n = 780); AID 651561; in the data active = IC50 below about 20 µM
# MPTP counter DR = active in counter-screen for permeability transition pore inhibitors; shares compounds with MPTP block; IC50, µM; AID 651564; actives 49% (n = 780); isolated mitochondria counterscreen, fluorescence read-out; in the data active = IC50 below about 80 µM
# * marks the source's active call; other numbers are inactive results; i = inactive; nt = no result given; + = active, no number.
SMILES,NadD inh,MPTP block,H9c2 TAG inh,aDG glyco act,MPTP counter,others
COCCCN=C1NN=C(c2cc(C)n(-c3ccccc3F)c2C)CS1,-5,8,12,0,nt,
Cc1cc2c(C)cc(=O)[nH]c2cc1NC(=O)CCl,-3,2,33,0,nt,
COc1ccc(-c2cccc(C3CC=CC4C3C(=O)N(Cc3ccccc3)C4c3ccc(C(F)(F)F)cc3)c2)cc1 (configuration not stated),10,-1,-19,0,nt,
N/C(=N\OC(=O)COc1ccc2ccccc2c1)c1cccnc1,2,61*,-5,1,84*,
COc1cccc(CSC(C(=O)O)c2ccccc2)c1 (configuration not stated),-5,-1,-8,0,nt,
Cc1cccc(NC(=O)CSc2cccc3cccnc23)c1C,7,-2,36,0,nt,
S=C(Nc1ccc(Oc2ccccc2)cc1)Nc1cccnc1,3,71*,nt,0,86*,
CCN(CC)CC#CCC(C)(c1ccccc1)c1ccccc1,-12,59*,nt,0,6,MPTP swell DR=i;MPTP counter DR=28*
COc1cc([N+](=O)[O-])ccc1NC(=S)Nc1cc(C(=O)OC(C)C)cc(C(=O)OC(C)C)c1,9,92*,nt,0,84*,
NC(=O)c1ccccc1NC(=O)c1cc(S(=O)(=O)N2CCCCC2)ccc1N1CCOCC1,8,-2,-5,0,nt,
COc1cc(Cn2c3ccc(NC(=O)NCCc4ccccc4)cc3c(=O)n2C)ccc1F,4,2,-1,0,nt,
CN(C)c1ccc(/C=C/CNC[C@H]2O[C@@H](n3ccc(N)nc3=O)[C@H](O)[C@@H]2O)cc1,5,0,3,0,nt,
CCOc1cccc(CN2CCCC(C(=O)Nc3cccc(-n4cccn4)c3)C2)c1 (configuration not stated),-7,1,0,0,nt,
CCOc1ccc(C(=O)Nc2ccc(N3CCN(C)CC3)cc2)cc1,-7,-1,nt,0,nt,
S=C(NCc1ccncc1)Nc1cc(Cl)cc(Cl)c1,-3,68*,-46,0,99*,
CCOC(=O)Cc1csc(Nc2ccc(Cl)cc2)n1,-5,0,nt,0,nt,
COC(=O)[C@]12CCCCC=C1N(Cc1ccc3c(c1)OCO3)C(=O)[C@H](CC(=O)NCC1CCCCC1)C2,nt,0,nt,0,nt,
COC(=O)c1cn[nH]c1NC(=S)Nc1ccccc1C,-2,0,nt,0,nt,
CCc1nc2c(cnn2-c2ccc(F)cc2)c(=O)n1-c1ccc(N2CCC(C)CC2)cc1,6,76*,-53,0,2,MPTP swell DR=7.3*;MPTP counter DR=21*
Cc1cc(C)nc(SCC(=O)Nc2ccc(N3CCOCC3)c(Cl)c2)n1,2,61*,-52,4,78*,
C/C(CC(=O)Nc1ccc(Cl)c(C(F)(F)F)c1)=N\NC(=O)c1ccccc1O,0,98*,nt,0,70*,
COC(=O)Cc1ccccc1NS(=O)(=O)c1ccc(C)cc1,nt,-1,nt,0,nt,
O=C(Nc1ccc(Cl)c(Cl)c1)N1CCCCCC1,-1,2,4,0,nt,
COc1ccccc1-c1cnc(C(O)c2ccc(C(C)(C)C)cc2)[nH]1 (configuration not stated),3,3,12,0,nt,
O=C(CCc1ccccc1)NC(NC(=S)Nc1ccc(Cl)cc1)C(Cl)(Cl)Cl (configuration not stated),23,94*,8,4,82*,
SMILES,NadD inh,MPTP block,H9c2 TAG inh,aDG glyco act,MPTP counter,others
Cc1cc(OCC(=O)Nc2ccc(CN3CCCCC3)cc2)ccc1Cl,-3,63*,nt,0,3,MPTP swell DR=11*;MPTP counter DR=26*
COC(=O)c1cn[nH]c1NC(=S)Nc1ccc(C)cc1Cl,-10,96*,nt,0,75*,
CC(C)(C)C(=O)Nc1ccc(Sc2ccc([N+](=O)[O-])cc2)cc1,-9,96*,nt,1,93*,
Cc1ccc(N2C(=O)C(CN3CCOCC3)C2c2ccccc2)cc1 (configuration not stated),-4,2,nt,0,nt,
COc1ccc(CN(C)Cc2c(O)ccc3cc(Br)ccc23)cc1OC,-5,68*,nt,0,50*,
O=C(CSC1=NCCS1)Nc1ccnc2ccccc12,-3,68*,nt,3,74*,
COC(=O)c1c(NC(=O)c2ccccc2[N+](=O)[O-])sc2c1CC(C)(C)NC2(C)C,-14,0,nt,0,nt,
COc1ccc(CCNC(=O)c2cc(C)oc2C)cc1,-3,0,-10,0,nt,
O=C(Nc1ccccc1)Nc1ccc2ccccc2c1,-3,87*,-5,0,83*,
CC(=O)c1cccc(NS(=O)(=O)c2ccc(N/C=C\C(=O)c3ccc(C)cc3)cc2)c1,12,106*,-1,2,85*,
Cc1ccc(C(=O)N/C(=C/c2ccc(Cl)cc2)C(=O)N2CCOCC2)cc1,0,1,nt,0,nt,
N#Cc1c(-c2cccs2)nc(SCc2ccc(Cl)cc2)[nH]c1=O,16,96*,nt,0,71*,
O=C1c2cc(Cl)ccc2OC2(CCNCC2)C12CC(c1ccccc1)=NO2 (configuration not stated),-1,71*,26,1,-16,MPTP swell DR=8.9*;MPTP counter DR=>80
CC[n+]1c(/C=C/c2ccc(OC)c(OC)c2)ccc2ccccc21,16,0,-4,0,nt,
CCOC(=O)C1=NNC2C(=O)N(C3CCCCC3)C(=O)C12 (configuration not stated),-1,0,9,0,nt,
CCN1/C(=C/c2ccc3cccc(C)c3[n+]2CC)Sc2ccccc21,5,101*,nt,2,89*,
C/C(=N/NC(=O)c1cc2ccccc2cc1O)C1C(=O)c2ccccc2C1=O,27,86*,-3,0,17,
Oc1c(N=Nc2ccccn2)ccc2ccccc12,-1,54*,70*,-1,-52,
FC(F)(F)c1cccc(NC(=S)NCc2ccccc2)c1,-1,106*,nt,0,115*,
CCCc1cc(=O)[nH]c(SCc2cc(Cl)ccc2OC(F)F)n1,-2,71*,nt,0,55*,
COC(=O)c1c(NC(=O)Cc2ccccc2)sc2c1CC(C)(C)NC2(C)C,-7,74*,10,0,-3,MPTP swell DR=i;MPTP counter DR=>80
Cc1ccc(OCCC(=O)OCC(=O)N2CCN(S(=O)(=O)c3ccc(C)cc3)CC2)cc1,-1,0,5,0,nt,
O=C(Nc1ccccc1N1CCOCC1)c1ccccc1NS(=O)(=O)c1ccc(F)c(F)c1,0,62*,10,1,98*,
CC(C)(C)c1ccc(OCCCn2ccnc2)cc1,-2,+,nt,0,10,MPTP swell DR=13*;MPTP counter DR=27*
CCn1c(CNC(=O)c2ccccc2F)nnc1SCC(=O)NC1CCCCC1,3,3,nt,0,nt,
COC(=O)C[C@H]1C[C@H]2c3cc(NC(=O)Cc4ccncc4)ccc3O[C@H]2[C@@H](CO)O1,-2,0,7,0,nt,
O=C(Nc1ccc(F)c(Cl)c1)C1CC2CCC1C2 (configuration not stated),-8,57*,12,0,79*,
